Some test systems named below: HCT-15 colon; HT29 colon; SNB-75 CNS; SNB-19 CNS; U251 CNS; PC-3 prostate; SK-MEL-5 melanoma; UACC-62 melanoma; LOX IMVI melanoma; SK-MEL-28 melanoma; SK-MEL-2 melanoma; EKVX NSCLC; SN12C renal; UO-31 renal; TK-10 renal; ACHN renal; CAKI-1 renal; A498 renal; CCRF-CEM leukemia; MOLT-4 leukemia.
Common to all, as to experiment: NCI-60 one-dose screen, 48 h (100 = growth as untreated, 0 = no growth, -100 = all killed)
Settings in all cases: 10 µM unless noted

The record followed here is PubChem BioAssay (NCI).

About 83,000 compounds went through this panel and 20% of them were active in at least one assay; those are over-represented in the sample as a whole.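 Percent growth is the endpoint: 0 to 100 indicates growth inhibition (40 means 60% inhibition), 0 means no net growth, and negative values indicate cell death.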 A number with no mark means an inactive call. Activity calls are given as the source filed them. Rule for the calls: active = growth percent below 10; inactive = the rest.

Regarding `Oc1c(Cl)cc(Oc2cc(Cl)c(O)c(CN3CCOCC3)c2)cc1CN1CCOCC1`, the growth in the test with HCT-15 colon was 82.1%; in the test on HT29 colon, 105%; with SNB-75 CNS, 88.1%; with SNB-19 CNS, 86.2%; with U251 CNS, 96.9%; in the test with PC-3 prostate, 81%. Further, the growth in the test with SK-MEL-5 melanoma is 87.5%; in the test on UACC-62 melanoma, 66.8%; in the test on LOX IMVI melanoma, 83.3%; in the test with SK-MEL-28 melanoma, 126%; in the test with SK-MEL-2 melanoma, 88.2%; in the test with EKVX NSCLC, 90.5%. Moreover, the growth in the test with SN12C renal is 95.4%; in the test on UO-31 renal, 71.1%; in the test with TK-10 renal, 95.1%; in the test with ACHN renal, 84.9%; in the test with CAKI-1 renal it was 78%; in the test on A498 renal it was 84.7%. Besides, the growth in the test with CCRF-CEM leukemia is 107%; in the test on MOLT-4 leukemia it was 80.4%.

Turning to `Cc1ccc(S(=O)(=O)NCCN2c3nc4ccccc4cc3Sc3cc4ccccc4nc32)cc1`, the growth in the test with HCT-15 colon is 103%; in the test with HT29 colon, 56.1%; in the test on SNB-75 CNS, -13% (active); in the test with SNB-19 CNS, 64.3%; in the test on U251 CNS, 34.4%; in the test on PC-3 prostate, 77.3%. In addition, the growth was 82.7% in the test with SK-MEL-5 melanoma; 66.9% in the test on UACC-62 melanoma; 66.5% in the test on LOX IMVI melanoma; 87.8% with SK-MEL-28 melanoma; 44.2% in the test on SK-MEL-2 melanoma; 70.3% with EKVX NSCLC. Also, the growth is 66% in the test with SN12C renal; -32% (active) in the test on UO-31 renal; 84.5% in the test on TK-10 renal; 54.2% with ACHN renal; 92.5% in the test with CAKI-1 renal; 149% in the test with A498 renal. The growth with CCRF-CEM leukemia was 93.7%; in the test with MOLT-4 leukemia, 108%.

In the case of `O=C(O)c1ccc2cccnc2c1O`, the growth with HCT-15 colon is 7.1% (active); in the test with HT29 colon, 10.9%; in the test on SNB-75 CNS, 23%; with SNB-19 CNS, 12.7%; with U251 CNS, 8.23% (active); in the test on PC-3 prostate, 1.21% (active). In addition, the growth in the test on SK-MEL-5 melanoma is 0.767% (active); with UACC-62 melanoma, 0.979% (active); in the test on LOX IMVI melanoma it was 3.31% (active); with SK-MEL-28 melanoma, 44.6%; in the test with SK-MEL-2 melanoma it was 4.77% (active); in the test on EKVX NSCLC, 18.8%. For the same compound, the growth with SN12C renal is 7.06% (active); with UO-31 renal it was -5.79% (active); with TK-10 renal, 13.2%; in the test on ACHN renal, 7.69% (active); with CAKI-1 renal it was 4.24% (active); with A498 renal, 13.6%. Further, the growth is 10.3% in the test with CCRF-CEM leukemia and 11.2% with MOLT-4 leukemia.

In the case of `CCCCc1ccc(C(N)=O)nc1`, the growth in the test with HCT-15 colon was 94.1%; in the test on HT29 colon, 109%; in the test on SNB-75 CNS, 79.2%; with SNB-19 CNS, 102%; in the test on U251 CNS it was 100%; in the test with PC-3 prostate it was 98.7%. Further, the growth in the test with SK-MEL-5 melanoma was 101%; with UACC-62 melanoma, 93.1%; in the test with LOX IMVI melanoma, 89%; with SK-MEL-28 melanoma, -97.1% (active); with SK-MEL-2 melanoma, 96%; in the test on EKVX NSCLC, 100%. Besides, the growth with SN12C renal was 98.7%; with UO-31 renal it was 88.7%; in the test on TK-10 renal, 103%; in the test on ACHN renal, 98.8%; in the test with CAKI-1 renal it was 102%; in the test with A498 renal it was -4.32% (active). In addition, the growth in the test on CCRF-CEM leukemia was 92%; in the test with MOLT-4 leukemia it was 101%.

As for `C=C1CCC2C(C)(COC(=O)CC)C(OC(=O)CC)CCC2(C)C1C/C=C1/C(=O)OCC1OC(=O)CC` (stereo not given), the growth was 0.0652% (active) in the test with HCT-15 colon; -73.2% (active) with HT29 colon; -3.12% (active) in the test with SNB-75 CNS; 62% in the test on SNB-19 CNS; -72.3% (active) with U251 CNS; 27.7% in the test with PC-3 prostate. Further, the growth with SK-MEL-5 melanoma was 16.8%; with UACC-62 melanoma it was 0.659% (active); in the test on LOX IMVI melanoma, -99.1% (active); in the test with SK-MEL-28 melanoma, -36.1% (active); in the test with SK-MEL-2 melanoma, 19.1%; in the test on EKVX NSCLC, 85.1%. The growth in the test on SN12C renal was 0.261% (active); in the test on UO-31 renal it was -72.2% (active); with TK-10 renal, 1.32% (active); with ACHN renal, -90.7% (active); in the test with CAKI-1 renal, 19.2%; in the test with A498 renal, 81.4%. The figures for the growth in the test with CCRF-CEM leukemia and with MOLT-4 leukemia were -25.5% (active) and -11% (active), respectively.

With `CCN(CC)c1ccc(N=C2C=CC(=O)C=C2NC(C)=O)cc1`, the growth with HCT-15 colon was 90.3%; in the test with HT29 colon, 104%; in the test with SNB-75 CNS, 96.7%; with SNB-19 CNS, 116%; in the test with U251 CNS, 87.9%; in the test on PC-3 prostate, 83.6%. In addition, the growth is 88.5% with SK-MEL-5 melanoma; 93.2% in the test on UACC-62 melanoma; 80.8% with LOX IMVI melanoma; 127% in the test with SK-MEL-28 melanoma; 98.6% in the test on SK-MEL-2 melanoma; 106% in the test on EKVX NSCLC. For the same compound, the growth is 97.5% with SN12C renal; 71% in the test on UO-31 renal; 95.9% in the test with TK-10 renal; 83.7% in the test on ACHN renal; 105% in the test on CAKI-1 renal; 82.1% in the test on A498 renal. The growth is 87.6% in the test with CCRF-CEM leukemia and 99.5% in the test with MOLT-4 leukemia.

On to `Nc1ccc2c(c1Br)Cc1ccccc1-2`, for which the growth in the test on HCT-15 colon is 69.9%; in the test on HT29 colon it was 111%; in the test on SNB-75 CNS it was 87.7%; in the test on SNB-19 CNS, 98.9%; in the test with U251 CNS it was 93.6%; with PC-3 prostate it was 83.4%. For the same compound, the growth was 107% in the test with SK-MEL-5 melanoma; 91% in the test on UACC-62 melanoma; 90.5% with LOX IMVI melanoma; 121% in the test with SK-MEL-28 melanoma; 94.2% in the test on SK-MEL-2 melanoma; 68% with EKVX NSCLC. The growth in the test on SN12C renal is 86.6%; in the test with UO-31 renal it was 54.4%; in the test with TK-10 renal, 123%; with ACHN renal it was 95.8%; with CAKI-1 renal, 98.6%; in the test on A498 renal it was 86.8%. The results for the growth with CCRF-CEM leukemia and in the test with MOLT-4 leukemia were 53.2% and 68.4%, respectively.

As to `c1ccc(N2c3nc4ccccc4cc3Sc3cc4ccccc4nc32)nc1`, the growth with HCT-15 colon was 95.6%; with HT29 colon it was 104%; with SNB-75 CNS it was 109%; with SNB-19 CNS it was 97.8%; in the test on U251 CNS, 85.7%; in the test with PC-3 prostate it was 72.5%. In addition, the growth in the test on SK-MEL-5 melanoma is 91.3%; in the test with UACC-62 melanoma, 78.4%; in the test with LOX IMVI melanoma, 84.1%; with SK-MEL-28 melanoma, 115%; in the test with SK-MEL-2 melanoma, 39.4%; in the test with EKVX NSCLC, 68.9%. The growth in the test on SN12C renal was 76.1%; in the test on UO-31 renal it was 26.9%; with TK-10 renal, 114%; in the test on ACHN renal it was 92%; with CAKI-1 renal it was 69%; in the test with A498 renal it was 73.2%. Also, the results for the growth in the test on CCRF-CEM leukemia and in the test on MOLT-4 leukemia were 87.5% and 78%, respectively.
